Measured values from paper PMC4336329 (PLoS ONE, 2015).
Out of some 310,000 compounds screened, about 14,000 (4.5%) showed an effect of 50% or more. Effects have a minus sign here. The full list was thinned out, with strong results kept by preference.
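Also: peak tail current of the secondary pulse compared with the same well before compound.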

Each molecule was assayed against human ether-à-go-go-related gene (hERG) potassium channel (human, UniProt Q12809) (assay: primary screen, population patch clamp on CHO cells stably expressing hERG; higher = less effect of the substance).
Chain of human ether-à-go-go-related gene (hERG) potassium channel (Q12809 whole entry, looked up): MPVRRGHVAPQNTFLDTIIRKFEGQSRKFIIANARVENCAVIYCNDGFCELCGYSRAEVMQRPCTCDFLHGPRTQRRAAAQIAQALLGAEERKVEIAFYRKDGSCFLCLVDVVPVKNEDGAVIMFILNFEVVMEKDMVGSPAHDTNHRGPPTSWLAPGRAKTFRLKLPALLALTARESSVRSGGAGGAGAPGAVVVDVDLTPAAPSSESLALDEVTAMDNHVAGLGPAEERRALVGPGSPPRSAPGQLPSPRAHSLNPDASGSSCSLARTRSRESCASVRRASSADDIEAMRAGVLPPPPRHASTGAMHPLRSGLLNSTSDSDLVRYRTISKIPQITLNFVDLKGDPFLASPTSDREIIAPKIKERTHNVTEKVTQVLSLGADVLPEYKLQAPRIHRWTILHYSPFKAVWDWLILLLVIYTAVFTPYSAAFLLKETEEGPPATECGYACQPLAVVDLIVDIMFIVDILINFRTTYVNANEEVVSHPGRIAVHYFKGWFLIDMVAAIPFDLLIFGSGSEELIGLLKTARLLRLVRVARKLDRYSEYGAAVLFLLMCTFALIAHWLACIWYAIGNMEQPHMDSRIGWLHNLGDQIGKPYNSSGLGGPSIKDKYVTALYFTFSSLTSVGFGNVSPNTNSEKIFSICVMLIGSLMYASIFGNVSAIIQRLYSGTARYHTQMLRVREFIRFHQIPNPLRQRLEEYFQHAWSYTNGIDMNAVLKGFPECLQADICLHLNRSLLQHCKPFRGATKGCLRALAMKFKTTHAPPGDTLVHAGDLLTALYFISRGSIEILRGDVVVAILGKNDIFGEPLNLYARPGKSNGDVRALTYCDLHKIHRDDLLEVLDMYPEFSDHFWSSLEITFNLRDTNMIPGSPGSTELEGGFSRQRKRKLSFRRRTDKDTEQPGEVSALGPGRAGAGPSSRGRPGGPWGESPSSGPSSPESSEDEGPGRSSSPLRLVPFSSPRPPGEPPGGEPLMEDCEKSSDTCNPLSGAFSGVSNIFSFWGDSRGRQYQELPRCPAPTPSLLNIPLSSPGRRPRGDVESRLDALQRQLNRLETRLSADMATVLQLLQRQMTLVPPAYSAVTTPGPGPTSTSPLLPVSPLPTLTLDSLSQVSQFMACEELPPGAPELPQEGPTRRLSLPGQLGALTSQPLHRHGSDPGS
`C/C(=C/c1ccccc1)C(=O)N1CC(C)OC(C)C1` (stereo not drawn) was tested, and the “hERG current change (%, negative = inhibition) at 10uM” value was 11.7%. In the case of `COc1ccc(CN2CCC(C(=O)N(C)CCc3ccc(OC)c(OC)c3)CC2)c(OC)c1.O=C(O)C(=O)O`, the “hERG current change (%, negative = inhibition) at 10uM” value is reported as -44.9%. For `Cc1ccc(NC(=O)NCCN2CCN(c3ccccc3)CC2)cc1Cl`, the “hERG current change (%, negative = inhibition) at 10uM” value was 16.7%. For `COCCn1c(N)c(N(Cc2ccccc2)C(=O)c2ccc3ccccc3c2)c(=O)[nH]c1=O`, the “hERG current change (%, negative = inhibition) at 10uM” value was 7.55%. In the case of `Cn1c(=O)c2c(nc(SCCN3CCOCC3)n2C)n(C)c1=O`, the “hERG current change (%, negative = inhibition) at 10uM” value is reported as 16.9%. In the case of `CCCC(=O)N1CCN(c2ccc(NC(=O)c3cc4ccccc4o3)cc2)CC1`, the “hERG current change (%, negative = inhibition) at 10uM” value is reported as -13.4%. With `Cc1ccc(C(=O)CSc2ccccn2)cc1` the “hERG current change (%, negative = inhibition) at 10uM” value was -7.25%. For `O=C(CC1Oc2ccccc2NC1=O)NCCc1ccccc1` (stereo not drawn), the “hERG current change (%, negative = inhibition) at 10uM” value was -4.18%. With `O=C(Nc1ccc(Cc2ccncc2)cc1)c1cc([N+](=O)[O-])ccc1N1CCOCC1` the “hERG current change (%, negative = inhibition) at 10uM” value was -39%. `N#CC(C#N)=Cc1c[nH]c(=O)c(C#N)c1Nc1ccccc1` was tested, and the “hERG current change (%, negative = inhibition) at 10uM” value was 16.1%. `COc1ccc(OCC(O)CN(C)C(=O)/C=C/c2cccc([N+](=O)[O-])c2)cc1` (stereo not drawn) was tested, and the “hERG current change (%, negative = inhibition) at 10uM” value was -80.5%. `CCOC(=O)C1(CCOc2ccccc2)CCN(Cc2cccc(F)c2)CC1` was tested, and the “hERG current change (%, negative = inhibition) at 10uM” value was -65.4%. With `O=c1oc2cc(O)c(Cl)cc2c2ccccc12` the “hERG current change (%, negative = inhibition) at 10uM” value was 3.98%. For `COc1ccc(CNCCc2ccc(Cl)cc2)c(OC)c1OC.O=C(O)C(=O)O`, the “hERG current change (%, negative = inhibition) at 10uM” value was -51.6%. `COc1ccc(C(=O)N2CCC(O)(c3ccc(F)cc3)CC2)cc1OC` was tested, and the “hERG current change (%, negative = inhibition) at 10uM” value was -38.6%. For `N#Cc1c(C(F)(F)F)cc(-c2ccccc2)n(N)c1=O`, the “hERG current change (%, negative = inhibition) at 10uM” value was 13.9%. With `CCCn1c(=O)c(C(=O)NNC(=O)c2cccc([N+](=O)[O-])c2)c(O)c2ccccc21` the “hERG current change (%, negative = inhibition) at 10uM” value was -21.7%. For `O=C(NCCC(=O)N1CCC2(CC1)NCCc1[nH]cnc12)c1cccc(Br)c1`, the “hERG current change (%, negative = inhibition) at 10uM” value was 1.5%. In the case of `CN(C)CCn1c(NCc2ccc3c(c2)OCO3)nc2ccccc21.Cl`, the “hERG current change (%, negative = inhibition) at 10uM” value is reported as -59.5%. `O=C(CCc1ccccc1)N1CCN(c2ccccc2F)CC1` was tested, and the “hERG current change (%, negative = inhibition) at 10uM” value was 15.9%. `CC1=C(C(=O)OC(C)C)C(c2ccc(Br)s2)NC(=O)N1` (stereo not drawn) was tested, and the “hERG current change (%, negative = inhibition) at 10uM” value was -48%. For `Cc1ccc(COc2coc(CN3CCN(C(=O)c4ccco4)CC3)cc2=O)cc1`, the “hERG current change (%, negative = inhibition) at 10uM” value was -48.4%. With `COc1ccc(NC(C)=O)cc1S(=O)(=O)N1CCN(C/C=C/c2ccccc2)CC1` the “hERG current change (%, negative = inhibition) at 10uM” value was -69.3%. In the case of `O=C(CN(C1CCCCC1)S(=O)(=O)c1ccccc1)NCc1cccnc1`, the “hERG current change (%, negative = inhibition) at 10uM” value is reported as -30%. With `COc1ccc(Nc2nc(-c3cccc([N+](=O)[O-])c3)nc3ccccc23)cc1` the “hERG current change (%, negative = inhibition) at 10uM” value was -5.91%. `N#CCc1ccc(NC(=O)CSc2nnc(C3CC3)n2C2CC2)cc1` was tested, and the “hERG current change (%, negative = inhibition) at 10uM” value was 9.18%. `C=CCn1c(=O)/c(=C/c2ccc(F)cc2)s/c1=C(\C#N)c1nnc2n1CCCCC2` was tested, and the “hERG current change (%, negative = inhibition) at 10uM” value was -59.9%. With `Cl.c1ccc(SCCN2CCN(c3ccccc3)CC2)cc1` the “hERG current change (%, negative = inhibition) at 10uM” value was -10.9%. In the case of `O=C(c1ccco1)N1CCN(C(=O)c2sccc2-c2ccccc2)CC1`, the “hERG current change (%, negative = inhibition) at 10uM” value is reported as -8.12%. `CCCCC1=CC2=CC(=O)C(C)(OC(=O)CC)C(=O)C2=CN1C1CCCCC1` (stereo not drawn) was tested, and the “hERG current change (%, negative = inhibition) at 10uM” value was -38%. For `CCCNc1c(NS(=O)(=O)c2ccc(Br)cc2)c(=O)oc2ccccc12`, the “hERG current change (%, negative = inhibition) at 10uM” value was -34.7%. For `CCCN(CC(=O)Nc1ccccc1C)C(=O)CC(NC(=O)c1ccccc1)c1ccccc1` (stereo not drawn), the “hERG current change (%, negative = inhibition) at 10uM” value was -52.7%. In the case of `CCC(O)C1CCN(Cc2cn(-c3ccc(OC)cc3)nc2-c2cccc(F)c2)CC1` (stereo not drawn), the “hERG current change (%, negative = inhibition) at 10uM” value is reported as -75.3%. `CCC(=O)Nc1ccc(Cl)c(NC(=O)c2ccc([N+](=O)[O-])cc2)c1` was tested, and the “hERG current change (%, negative = inhibition) at 10uM” value was -5.07%. `Cc1ccc(S(=O)(=O)N2CCCCC2C(=O)O)cc1` (stereo not drawn) was tested, and the “hERG current change (%, negative = inhibition) at 10uM” value was 6.47%. `Cc1cc(C)c(S(=O)(=O)N2CCOC2CNC(=O)C(=O)NCCN(C)C)c(C)c1` (stereo not drawn) was tested, and the “hERG current change (%, negative = inhibition) at 10uM” value was 13.1%. In the case of `COc1ccc(CN2CCN(C(=O)c3cccs3)CC2)cc1Br`, the “hERG current change (%, negative = inhibition) at 10uM” value is reported as -24.4%. `O=C(c1ccco1)N1N=C(c2cccs2)CC1c1cc([N+](=O)[O-])ccc1O` (stereo not drawn) was tested, and the “hERG current change (%, negative = inhibition) at 10uM” value was 7.51%. In the case of `Cc1cc2nc(C)n(CCCNC(=O)Nc3ccc(C#N)cc3)c2cc1C`, the “hERG current change (%, negative = inhibition) at 10uM” value is reported as -34%. For `CCc1cc(=O)oc2c3c(cc(OCC(=O)NC4CC4)c12)OC(C)(C)CC3`, the “hERG current change (%, negative = inhibition) at 10uM” value was -13.9%. With `CCN1CCN(CCNC(=O)c2cc(Cl)c(NC(=O)C3=C(C)OCCS3)cc2OC)CC1` the “hERG current change (%, negative = inhibition) at 10uM” value was -73.4%. `CCOC(=O)c1ccc(N2Cc3ccccc3C2=NC(=O)c2cccc([N+](=O)[O-])c2)cc1` was tested, and the “hERG current change (%, negative = inhibition) at 10uM” value was 10.7%. With `COc1ccc(/C=N/n2cnc3c([nH]c4ccccc43)c2=O)cc1CO` the “hERG current change (%, negative = inhibition) at 10uM” value was 11.2%. `O=C(c1ccc(Cl)cc1)N1CCN(c2ccc([N+](=O)[O-])c(NCc3cccnc3)c2)CC1` was tested, and the “hERG current change (%, negative = inhibition) at 10uM” value was -50.1%. With `CCC(C(=O)NC1CCCCC1)n1c2ccccc2c2nc(=O)cc(C)n21` (stereo not drawn) the “hERG current change (%, negative = inhibition) at 10uM” value was 10.4%.
